CR mimetic SO: caloric restriction mimetics inhibiting age-related superoxide in yeast; S. cerevisiae aged cells, superoxide DHE fluorescence; hits give low values; superoxide response (% of plate mean), % at 10 µM; 330,000 tested, 0.18% active;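 active = superoxide response under a set limit, about three screen SD below normal, cut at about 65% in these data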;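 note: yeast aged for seven days with compound at 30 °C before DHE staining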
A3A deaminase: inhibitors of human APOBEC3A DNA deaminase. P31941. 330,000 tested, 0.41% active. recombinant A3A, FAM/TAMRA ssDNA deamination fluorescence. inhibition, % at 20 µM;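 active = at least 40% inhibition at 20 µM here, with at most 30% in a related deaminase screen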
APOBEC3G inh: inhibitors of human APOBEC3G DNA deaminase; Q9HC16; recombinant A3G, ssDNA deamination FAM/TAMRA fluorescence; inhibition, % at 20 µM; 330,000 tested, 0.28% active;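 active = inhibition of at least 40% at 20 µM, with no more than 30% in the related APOBEC3A deaminase screen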
Target sequence (Q9HC16 whole entry, looked up): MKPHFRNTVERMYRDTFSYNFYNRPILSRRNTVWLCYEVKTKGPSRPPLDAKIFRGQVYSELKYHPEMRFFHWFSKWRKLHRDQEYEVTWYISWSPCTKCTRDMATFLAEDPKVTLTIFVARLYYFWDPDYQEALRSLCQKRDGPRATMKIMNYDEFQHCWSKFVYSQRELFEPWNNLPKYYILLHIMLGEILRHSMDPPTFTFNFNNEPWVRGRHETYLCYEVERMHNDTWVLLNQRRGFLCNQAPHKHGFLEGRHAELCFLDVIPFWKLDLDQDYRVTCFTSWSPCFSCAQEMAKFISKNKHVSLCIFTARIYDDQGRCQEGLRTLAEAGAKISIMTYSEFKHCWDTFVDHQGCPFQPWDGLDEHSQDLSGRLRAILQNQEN
ALR H2O2 inh: human ALR oxidase inhibition via reduced H2O2 | P55789 | purified ALR, DTT oxidation, H2O2 HRP-luminol luminescence | inhibition, % (concentration not given with the values) | 290,000 tested, 3.8% active;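 active = mean replicate inhibition above about 79%, with every replicate also reaching it, limit read from the data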
CendR NRP1 mod: alters CendR peptide binding to human NRP-1; 360,000 tested, 0.85% active; O14786; inhibition, % at 25 µM; FAM-RPARPAR peptide binding to NRP-1, fluorescence polarization;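 active = inhibition or corrected inhibition above about 18%, plus a signal ratio from 0.5 to 1.5, limit read from the data, passing the limit was not always enough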
PfM18AAP inh-1: PfM18AAP enzyme inhibition | recombinant PfM18AAP, H-Glu-NHMec fluorogenic cleavage | inhibition, % at 7.35 µM | 290,000 tested, 1.2% active;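 active = inhibition above the campaign mean inhibition over all tested compounds plus 3 SD, cut at about 28% in these data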
PfM18AAP inh-2: PfM18AAP inhibition, confirmation | shares compounds with PfM18AAP inh-1 | recombinant PfM18AAP, H-Glu-NHMec fluorogenic cleavage | inhibition, % at 7.35 µM | 2,400 tested, 28% active | AID 2170;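 active = mean inhibition over replicate wells above the hit cutoff set for the earlier primary screen, cut at about 29% in these data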
CTSL1 confirm: counter-screen for PFM18AAP inhibitors: confirmation of human cathepsin L inhibitors; shares compounds with PfM18AAP inh-1; purified cathepsin L1, Z-Leu-Arg-MCA fluorescence; inhibition, % at 5.96 µM; 2,400 tested, under 10 active; AID 2178;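 active = average inhibition across replicates above the hit cutoff set in the earlier primary screen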
Each line names hits and unclear results; the compound was inactive in the other large screens (follow-up assays come after a bar, where shown). Rows were chosen to be rich in hits. Some 5.2% of all compounds tested hit in one or more screens of this group.

CCCOC(=O)C1=C(C)N(C)C(=O)NC1c1cc2c(cc1Br)OCO2 (stereo not given)	none
O=c1c2ccccc2nc2n1CCc1c-2[nH]c2ccccc12	none (no result: PfM18AAP inh-1)
N#CCCC1(CCC#N)c2ccccc2C(=O)c2ccccc21	none (no result: CR mimetic SO, A3A deaminase, APOBEC3G inh, ALR H2O2 inh, PfM18AAP inh-1)
COCC(C)n1c(C)cc(C(=O)CSc2nnnn2-c2ccc(O)cc2)c1C (stereo not given)	none
NNc1ncnc2c1cnn2-c1ccccc1	CendR NRP1 mod 28.1, PfM18AAP inh-1 36.0 | PfM18AAP inh-2 inactive | CTSL1 confirm inactive
FC(F)(F)c1cc(Cl)c2nc(-c3ccccc3)cn2c1	none
COc1ccccc1C(C)NC(=O)CCC(=O)N1CCN(S(=O)(=O)c2ccc(Cl)cc2)CC1 (stereo not given)	none (no result: CR mimetic SO, A3A deaminase, APOBEC3G inh, ALR H2O2 inh, PfM18AAP inh-1)
O=C(NNc1nc2c(F)cccc2s1)c1ccccc1	PfM18AAP inh-1 43 | PfM18AAP inh-2 inactive | CTSL1 confirm inactive
CCOc1ccccc1C(=O)OCC(=O)NCC1CCCO1 (stereo not given)	none (no result: PfM18AAP inh-1)
Cc1cc(N/N=C/c2ccc(O)c(C)c2O)nc(-c2ccccc2O)n1	PfM18AAP inh-1 44 (no result: A3A deaminase, APOBEC3G inh) | PfM18AAP inh-2 38 | CTSL1 confirm inactive
N#C/C(=C/c1ccc(O)c(O)c1)c1nc2ccccc2[nH]1	ALR H2O2 inh 90, PfM18AAP inh-1 62 | PfM18AAP inh-2 43 | CTSL1 confirm inactive
CCOc1ccc(NC(=O)c2sc3nc(N4CCOCC4)c4c(c3c2N)CC(C)(C)OC4)cc1	PfM18AAP inh-1 42.4 | PfM18AAP inh-2 inactive | CTSL1 confirm inactive
CCOC(=O)C(=O)NCC(c1cccs1)S(=O)(=O)c1ccc(F)cc1 (stereo not given)	none (no result: PfM18AAP inh-1)
CCN(CC)S(=O)(=O)c1ccc(N/N=C/c2cc(OC)ccc2O)nc1	PfM18AAP inh-1 57 (no result: ALR H2O2 inh) | PfM18AAP inh-2 inactive | CTSL1 confirm inactive
CCN(CC)S(=O)(=O)c1ccc(NN)nc1	PfM18AAP inh-1 45 | PfM18AAP inh-2 41 | CTSL1 confirm inactive
O=C1Cc2cccc(=O)c(O)c2C(=O)O1	none (no result: CR mimetic SO, A3A deaminase, APOBEC3G inh, ALR H2O2 inh, PfM18AAP inh-1)
CN(C)C(=O)CSc1ccc(S(=O)(=O)N2CCOCC2)cn1	none (no result: ALR H2O2 inh, PfM18AAP inh-1)
O=c1[nH]c2cc3c(cc2cc1CN(CC1CCCO1)S(=O)(=O)c1ccc(Cl)cc1)OCCO3 (stereo not given)	none
O=S(=O)(Nn1cnnc1)c1ccc(F)cc1	PfM18AAP inh-1 41.5 | PfM18AAP inh-2 48.2 | CTSL1 confirm inactive
CCN(CC)c1ccc(/C=N/n2c(=S)[nH]nc(C)c2=O)cc1	PfM18AAP inh-1 34.5 | PfM18AAP inh-2 inactive | CTSL1 confirm inactive
C[C@H](CO)N1C[C@H](C)[C@H](CN(C)S(=O)(=O)c2cn(C)cn2)OCc2cnnn2CCCC1=O	none (no result: CR mimetic SO, A3A deaminase, APOBEC3G inh, ALR H2O2 inh, PfM18AAP inh-1)
COc1ccc(C2CC(C(F)(F)F)n3nc(CO)c(Cl)c3N2)cc1OC (stereo not given)	none
O=C(COc1ccc2c(c1)OCO2)Nc1nnc(Cc2ccccc2)s1	PfM18AAP inh-1 38 | PfM18AAP inh-2 inactive | CTSL1 confirm inactive
Cc1ccc(NC(=O)CSc2n[nH]c(-c3ccco3)n2)c(C)c1	none
O=C(O)C1Sc2[nH]c(=O)sc2C2c3cc(Br)ccc3OC(=O)C12 (stereo not given)	none (no result: ALR H2O2 inh)
O=C(NNc1nc2ccccc2s1)c1ccc(F)cc1	PfM18AAP inh-1 32 (no result: ALR H2O2 inh) | PfM18AAP inh-2 inactive | CTSL1 confirm inactive
COc1ccc(C)cc1NC(=O)CSc1nnc(-c2ccco2)n1Cc1ccco1	none
CC(C)NC(=S)NNc1nc2ccccc2s1	PfM18AAP inh-1 41 | PfM18AAP inh-2 34 | CTSL1 confirm inactive
CSc1ccc(/C=C/C(=O)OCC(=O)N2CCN(c3ccccc3)CC2)cc1	none (no result: CR mimetic SO, A3A deaminase, APOBEC3G inh, ALR H2O2 inh, PfM18AAP inh-1)
O=C(NNC(=O)C1CCN(S(=O)(=O)c2ccccc2)CC1)c1ccccc1O	PfM18AAP inh-1 40 | PfM18AAP inh-2 inactive | CTSL1 confirm inactive
O=C(NNc1nc2c(F)cc(F)cc2s1)c1ccccc1	PfM18AAP inh-1 39 | PfM18AAP inh-2 inactive | CTSL1 confirm inactive
O=C(Nc1ccc(F)cc1)c1ccccc1F	none
COC(=O)CSc1nc(Cc2ccccc2)nc2ccccc12	ALR H2O2 inh inconclusive
C/C(=N/NC(=O)c1cc(O)c(O)c(O)c1)c1ccc([N+](=O)[O-])cc1	PfM18AAP inh-1 49.6 (no result: CR mimetic SO, A3A deaminase, APOBEC3G inh, ALR H2O2 inh) | PfM18AAP inh-2 inactive | CTSL1 confirm inactive
